Results filed as inconclusive are left out. The source made the active and inactive calls. Calls follow the shape of the dose curve; as a rule, active = well fitted curve in the direction sought with a large enough effect; inconclusive = small, poorly fitted or top-dose-only effect, or another doubt; inactive = no such curve, though single readings can be large; an effect the other way counts as inactive or inconclusive.
How the values were obtained:
[1] = qHTS of pediatric cancer cell lines to identify multiple opportunities for drug repurposing: Primary screen for Saos-2 cells (AID 1347097); also: nearly all actives have a fitted effect of over 40% in size; also: potency is read from the fitted curve at half-maximal effect
Method in brief: (§1)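 Quantitative HTS format: each compound titrated (MIPE 11 points from 0.78 nM, NPC 8 points from 0.59 nM) onto cells plated 5 hours earlier. After 48 h at 37 degrees C, CellTiter-Glo luminescence was recorded.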

[2] = qHTS of pediatric cancer cell lines to identify multiple opportunities for drug repurposing: Primary screen for SK-N-SH cells (AID 1347098); also: nearly all actives have a fitted effect of over 65% in size; also: potency is read from the fitted curve at half-maximal effect
Method in brief: (§2)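 Cells (500-1,000/well) rested 5 h, then received compounds for 48 h; metabolically active cells were measured by CellTiter-Glo luminescence. Final concentrations spanned up to 46 µM (MIPE, 11-point) or 0.59 nM-46 µM (NPC, 8-point) in primary screens, 11-point in follow-ups.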

[3] = qHTS of pediatric cancer cell lines to identify multiple opportunities for drug repurposing: Primary screen for NB1643 cells (AID 1347099); also: nearly all actives have a fitted effect of over 50% in size; also: potency is read from the fitted curve at half-maximal effect
Method in brief: as §1

[4] = qHTS of pediatric cancer cell lines to identify multiple opportunities for drug repurposing: Primary screen for LAN-5 cells (AID 1347100); also: potency is read from the fitted curve at half-maximal effect
Method in brief: (§3)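 Viability after 48 h compound treatment at 37C, 500-1,000 cells/well, read as ATP luminescence with CellTiter-Glo. Primary screens used 11-point (MIPE, 0.78 nM-46 µM) or 8-point (NPC, 0.59 nM-46 µM) final concentrations; follow-up screens used 11-point dilutions.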

[5] = qHTS of pediatric cancer cell lines to identify multiple opportunities for drug repurposing: Primary screen for BT-12 cells (AID 1347101); also: nearly all actives have a fitted effect of over 25% in size; also: potency is read from the fitted curve at half-maximal effect
Method in brief: as §2

[6] = qHTS of pediatric cancer cell lines to identify multiple opportunities for drug repurposing: Primary screen for Rh18 cells (AID 1347102); also: nearly all actives have a fitted effect of over 65% in size
Method in brief: as §3

[7] = qHTS of pediatric cancer cell lines to identify multiple opportunities for drug repurposing: Primary screen for OHS-50 cells (AID 1347103); also: nearly all actives have a fitted effect of over 40% in size; also: potency is read from the fitted curve at half-maximal effect
Method in brief: as §2

[8] = qHTS of pediatric cancer cell lines to identify multiple opportunities for drug repurposing: Primary screen for RD cells (AID 1347104); also: nearly all actives have a fitted effect of over 55% in size; also: potency is read from the fitted curve at half-maximal effect
Method in brief: as §1

[9] = qHTS of pediatric cancer cell lines to identify multiple opportunities for drug repurposing: Primary screen for MG 63 (6-TG R) cells (AID 1347105); also: nearly all actives have a fitted effect of over 50% in size; also: potency is read from the fitted curve at half-maximal effect
Method in brief: as §1

[10] = qHTS of pediatric cancer cell lines to identify multiple opportunities for drug repurposing: Primary screen for control Hh wild type fibroblast cells (AID 1347106); also: nearly all actives have a fitted effect of over 55% in size; also: potency is read from the fitted curve at half-maximal effect
Method in brief: as §3

[11] = qHTS of pediatric cancer cell lines to identify multiple opportunities for drug repurposing: Primary screen for Rh30 cells (AID 1347107); also: series mostly up to about 46 µM; nearly all actives have a fitted effect of over 75% in size
Method in brief: as §3

[12] = qHTS of pediatric cancer cell lines to identify multiple opportunities for drug repurposing: Primary screen for Rh41 cells (AID 1347108);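 also: series mostly up to about 46 µM; luminescence drop marks cytotoxic hits; nearly all actives have a fitted effect of over 70% in size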
Method in brief: as §1

[13] = qHTS of pediatric cancer cell lines to identify multiple opportunities for drug repurposing: Confirmatory screen for A673 cells (AID 1347110); also: nearly all actives have a fitted effect of over 65% in size; also: potency is read from the fitted curve at half-maximal effect
Method in brief: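 A673 cells at 500-1,000 cells/well were dosed 5 h after plating, in dilution series up to 46 uM final; primary runs used 8 or 11 points and confirmatory runs used 11 points. Viability was read by CellTiter-Glo luminescence after 48 h, against DMSO and 2.3 uM bortezomib controls.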

[14] = qHTS of pediatric cancer cell lines to identify multiple opportunities for drug repurposing: Confirmatory screen for NB1643 cells (AID 1347109); also: potency is read from the fitted curve at half-maximal effect; nearly all actives have a fitted effect of over 45% in size
Method in brief: as §3

[15] = qHTS of pediatric cancer cell lines to identify multiple opportunities for drug repurposing: Confirmatory screen for SK-N-MC cells (AID 1347111);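 also: potency is read from the fitted curve at half-maximal effect; cells exposed to compound for 48 h before the readout; nearly all actives have a fitted effect of over 70% in size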
Method in brief: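 SK-N-MC cells at 500-1,000 cells/well in growth media were pre-incubated 5 h, then exposed to compounds at 11-point dilutions for 48 h at 37 degrees C, 5% CO2. Viability was read as CellTiter-Glo luminescence.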

[16] = qHTS of pediatric cancer cell lines to identify multiple opportunities for drug repurposing: Confirmatory screen for BT-12 cells (AID 1347112); also: potency is read from the fitted curve at half-maximal effect; nearly all actives have a fitted effect of over 55% in size
Method in brief: as §3

[17] = qHTS of pediatric cancer cell lines to identify multiple opportunities for drug repurposing: Confirmatory screen for SJ-GBM2 cells (AID 1347116); also: potency is read from the fitted curve at half-maximal effect; nearly all actives have a fitted effect of over 60% in size
Method in brief: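 Viability measured as metabolically active cells via CellTiter-Glo luminescence following 48 hours of compound exposure, 11-point dilutions in confirmatory testing. 500-1,000 cells/well plated 5 hours before dosing; controls were DMSO and 2.3 µM bortezomib.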

[18] = qHTS of pediatric cancer cell lines to identify multiple opportunities for drug repurposing: Confirmatory screen for BT-37 cells (AID 1347117); also: potency is read from the fitted curve at half-maximal effect; nearly all actives have a fitted effect of over 55% in size
Method in brief: as §3

[19] = qHTS of pediatric cancer cell lines to identify multiple opportunities for drug repurposing: Confirmatory screen for TC32 cells (AID 1347118); also: potency is read from the fitted curve at half-maximal effect; nearly all actives have a fitted effect of over 65% in size
Method in brief: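 Luminescent ATP read-out (CellTiter-Glo) of metabolically active TC32 cells after 48 h exposure. Concentration-response curves came from 11-point (MIPE, 0.78 nM–46 µM) or 8-point (NPC, 0.59 nM–46 µM) primary titrations; follow-up used 11 points.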

[20] = qHTS of pediatric cancer cell lines to identify multiple opportunities for drug repurposing: Confirmatory screen for MG 63 (6-TG R) cells (AID 1347119)
Method in brief: as §3

Measured: Potency

C[C@@H]1CN(C2CCC(C#N)(c3ccc(F)cc3)CC2)CC[C@]1(C(=O)O)c1ccccc1 (stereo partly drawn)
inactive: [1] | [2] | [3] | [4] | [5] | [6] | [7] | [8] | [9] | [10] | [11]

ClCc1cccc(Cl)c1
not listed: [13] | [14] | [15] | [16] | [17] | [18] | [19] | [20]
inactive: all other assays above

CC(CC(C(N)=O)(c1ccccc1)c1ccccc1)N(C)C (stereo not drawn)
inactive: [1] | [2] | [3] | [4] | [5] | [6] | [8] | [9] | [10] | [11] | [12]

CCN1CCCC1CNC(=O)C(O)(c1ccccc1)c1ccccc1 (stereo not drawn)
inactive: [1] | [2] | [3] | [4] | [5] | [6] | [7] | [8] | [9] | [10] | [11]

C1CN2CCC1CC2
not listed: [13] | [14] | [15] | [16] | [17] | [18] | [19] | [20]
inactive: all other assays above

O=C(O)Cc1ccccc1
not listed: [12] | [14] | [15] | [16] | [17] | [18] | [19] | [20]
inactive: all other assays above

Sc1ccccc1Cl
not listed: [13] | [14] | [15] | [16] | [17] | [18] | [19] | [20]
inactive: all other assays above

C[C@@H]1O[C@@H](O[C@@H]2C=C3CC[C@@H]4[C@H](CC[C@]5(C)[C@@H](c6ccc(=O)oc6)CC[C@]45O)[C@@]3(C)CC2)[C@H](O)[C@H](O)[C@H]1O
inactive: [11]
active: [1] 0.0038 µM | [2] 0.0687 µM | [3] 0.0067 µM | [4] 0.0106 µM | [5] 0.0031 µM | [7] 0.0025 µM | [8] 0.0015 µM | [9] 0.0017 µM | [10] 0.0075 µM | [14] 0.0827 µM | [13] 0.0585 µM | [15] 0.0293 µM | [16] 0.0414 µM | [17] 0.0465 µM | [18] 0.0147 µM | [19] 0.0233 µM | [20] 0.0083 µM

COP(=S)(OC)Oc1ccc(S(N)(=O)=O)cc1
not listed: [13] | [14] | [15] | [16] | [17] | [18] | [19] | [20]
inactive: all other assays above

NC(=O)OCCCc1ccccc1
inactive: [1] | [2] | [3] | [5] | [6] | [7] | [8] | [9] | [10] | [11] | [12]

C=CCOC(Cn1ccnc1)c1ccc(Cl)cc1Cl (stereo not drawn)
inactive: [1] | [2] | [3] | [4] | [6] | [8] | [9] | [10] | [11]

OC(c1ccccc1)(c1ccccc1)C1CCNCC1
inactive: [1] | [2] | [3] | [4] | [5] | [8] | [9] | [10] | [11]

O=C(CCCN1CCC(n2c(=O)[nH]c3ccccc32)CC1)c1ccc(F)cc1
inactive: [1] | [2] | [3] | [4] | [6] | [8] | [9] | [10] | [11] | [12]

Cc1cccc(Cc2cnc[nH]2)c1C
inactive: [2] | [3] | [4] | [5] | [6] | [8] | [9] | [10] | [11]
active: [1] 29.9 µM

CCCC[N+]1(C)[C@@H]2CC(OC(=O)[C@H](CO)c3ccccc3)C[C@H]1[C@@H]1O[C@@H]12 (stereo partly drawn)
inactive: [1] | [2] | [3] | [5] | [6] | [7] | [8] | [9] | [10] | [11]

C[C@H]1CNCCc2ccc(Cl)cc21
inactive: [1] | [2] | [3] | [4] | [5] | [6] | [8] | [9] | [10] | [11] | [12]

CN(C)CCc1c[nH]c2ccc(O)cc12
inactive: [1] | [2] | [3] | [5] | [6] | [7] | [9] | [10] | [11]

CC(C)C(Br)C(=O)NC(N)=O (stereo not drawn)
inactive: [1] | [2] | [4] | [5] | [6] | [7] | [8] | [9] | [10] | [11]

COc1cc(N)c(Cl)cc1C(=O)NC1CN2CCC1CC2 (stereo not drawn)
not listed: [13] | [14] | [15] | [16] | [17] | [18] | [19] | [20]
inactive: all other assays above

NC(=O)CN1CCCC1=O
inactive: [1] | [2] | [3] | [5] | [6] | [7] | [8] | [9] | [10] | [11] | [12]

Reference: PubChem BioAssay (NCATS)
